We go through 4 compounds from PubChem BioAssay (Tox21).

For experiment [1], the target named is Acetylcholinesterase (Homo sapiens) (UniProt P22303). Briefly: Acetylcholinesterase (AChE) small molecule antagonists: enzyme-based qHTS assay (AID 1347397; calls by dose curve; further: nearly all actives have a fitted effect of over 55% in size). Conditions: Potency: AChE enzyme activity inhibition; outcome: AChE enzyme activity inhibition. The gist of the method:
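rhAChE 50 mU/mL (dispensed) + cpd or DMSO, 30 min RT; add DTNB/acetylthiocholine cocktail, 10 min RT; colorimetric thiocholine readout. qHTS, 1536-well format.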
A general note: Quantitative high-throughput screening tests each substance at several concentrations.

For experiment [2] the target is unchanged. Description: Acetylcholinesterase (AChE) small molecule antagonists: fluorescence cell-based qHTS assay (AID 1347398; calls by dose curve; further: nearly all actives have a fitted effect of over 50% in size). Conditions: Potency: AChE activity; outcome: AChE activity. The method in brief: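 Read-out is Thiolite Green fluorescence at Ex/Em = 490/520 nm, formed by reaction with thiocholine released when cellular AChE in SH-SY5Y cells hydrolyzes acetylthiocholine. Compounds were preincubated 30 min at 37 C before substrate.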

Experiment [3] has the same target. Briefly: Acetylcholinesterase (AChE) small molecule antagonists: enzyme-based qHTS assay with human liver microsomes (AID 1347399; calls by dose curve; further: nearly all actives have a fitted effect of over 60% in size). To be noted: Potency: qHTS inhibition; outcome: qHTS inhibition. The gist of the method:
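Recombinant human AChE (50 mU/mL in the enzyme mix) and human liver microsomes (0.25 mg/mL final) were preincubated with compound and NADPH (0.25 mg/mL final) for 30 min at 37 C. Acetylthiocholine/DTNB was then added; thiocholine was read colorimetrically after 10 min at room temperature.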

The nature of experiment [4]: qHTS assay for small molecule agonists of the p53 signaling pathway (AID 651631; calls by dose curve; further: nearly all actives have a fitted effect of over 15% in size). The gist of the method:
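We treat p53RE-bla HCT-116 cells with compounds for 16 h at 37 °C, add LiveBLAzer B/G FRET substrate for 2 h at room temperature, and measure fluorescence intensity.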

The nature of experiment [5]: qHTS assay for small molecules that induce genotoxicity in human embryonic kidney cells expressing luciferase-tagged ATAD5 (AID 651632). Further: nearly all actives have a fitted effect of over 15% in size. The method in brief:
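HEK293T cells carrying a luciferase reporter tagged to ATAD5 were exposed to compound or DMSO vehicle for 16 hr at 37C, 5% CO2. Amplite was added, and after 30 min at room temperature luciferase activity was read as a marker of ATAD5 induction.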

A short description of experiment [6]: qHTS assay for small molecule agonists of the p53 signaling pathway - cell viability (AID 651633; calls by dose curve;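 further: p53RE-bla HCT reporter cells with a stable beta-lactamase p53 reporter; series mostly up to about 83 µM; nearly all actives have a fitted effect of over 30% in size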). The method in brief:
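Viability counter-read: CellTiter-Glo luminescence (30 min, room temperature) in the same p53RE-bla plates. These plates had been exposed to compounds for 16 h at 37 C.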

The nature of experiment [7]: qHTS assay for small molecules that induce genotoxicity in human embryonic kidney cells expressing luciferase-tagged ATAD5 - cell viability (AID 651634; calls by dose curve; further: nearly all actives have a fitted effect of over 25% in size). The gist of the method: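 HEK293T cells expressing luciferase-tagged ATAD5 were exposed to compound or DMSO for 15.5 hr at 37C, 5% CO2. Viability was then read as live-cell protease activity by CellTiter-Fluor fluorescence after 30 min at 37C.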

Experiment [8] in a line: qHTS assay for small molecule disruptors of the mitochondrial membrane potential - cell viability (AID 720634; calls by dose curve;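 further: human HepG2 liver cancer cells; series mostly up to about 83 µM; nearly all actives have a fitted effect of over 20% in size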). The method in brief: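 HepG2 cells seeded overnight at 37 C, then exposed to compound or DMSO for 1 hr at 37 C, 5% CO2. m-MPI dye added, then CellTiter-Glo for 30 min at room temperature; viability read as ATP luminescence.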
A short description of experiment [9]: qHTS assay for small molecule disruptors of the mitochondrial membrane potential (AID 720635). The gist of the method: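 Mitochondrial membrane potential tracked with Mito-MPS dye, red aggregates (ex 540/em 590 nm) against green monomers (ex 490/em 535 nm). Compound treatment 1 hr at 37C, dye 30 min in HepG2.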
Experiment [10] can be described thus: qHTS assay to test for compound auto fluorescence at 590 nm (red) in HepG2 cells (AID 720674). The gist of the method: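 Red autofluorescence (Ex/Em 540/590 nm, Rose Bengal sodium equivalents) was measured in HepG2 cells, 2,000 per well in MEM plus 10% FBS, plated overnight at 37 C. Readings were taken 1 hr after adding 23 nL compound or DMSO, at 37 C and 5% CO2.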

The nature of experiment [11]: qHTS assay to test for compound auto fluorescence at 535 nm (green) in HepG2 cells (AID 720675).
Experiment [12] in a line: qHTS assay to test for compound auto fluorescence at 590 nm (red) in HEK293 cells (AID 720679). The gist of the method: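 HEK293 cells (2,000/well, 10% dialyzed FBS) attached 4-5 hr, then dosed with compound or DMSO and incubated overnight at 37C, 5% CO2. Red fluorescence read at 540/590 nm, Rose Bengal sodium as reference fluorophore.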
Experiment [13] can be described thus: qHTS assay to test for compound auto fluorescence at 535 nm (green) in HEK293 cells (AID 720680).
The nature of experiment [14]: qHTS assay to test for compound auto fluorescence at 460 nm (blue) in HEK293 cell free culture (AID 720681). The gist of the method:
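Blue fluorescence (Ex 405/Em 460 nm, triamterene-equivalent) was read immediately after pin transfer of compound or DMSO into medium (DMEM, 10% FBS) without cells.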

Experiment [15] in a line: qHTS assay to test for compound auto fluorescence at 535 nm (green) in HEK293 cell free culture (AID 720682). The method in brief: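 Green-channel intensity (Ex/Em 485/535 nm) was recorded from compound-treated wells containing only DMEM with 10% FBS. Fluorescein provided the equivalency standard.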
The nature of experiment [16]: qHTS assay to test for compound auto fluorescence at 590 nm (red) in HEK293 cell free culture (AID 720683). The gist of the method: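 Red-channel autofluorescence of compounds in culture medium (DMEM, 10% FBS), no cells, measured at 540/590 nm. Rose Bengal sodium is the reference fluorophore for equivalence.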
The nature of experiment [17]: qHTS assay to test for compound auto fluorescence at 590 nm (red) in HepG2 cell free culture (AID 720684). The method in brief:
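Steps: dispense MEM/10% FBS medium, no cells; pin compound or DMSO vehicle; read red channel, Ex/Em 540/590 nm. Output given as Rose Bengal sodium equivalents.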

Experiment [18] can be described thus: qHTS assay to test for compound auto fluorescence at 460 nm (blue) in HepG2 cell free culture (AID 720685). The method in brief:
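Compound (23 nL) or DMSO pinned into cell-free MEM with 10% FBS; blue fluorescence read at 405/460 nm excitation/emission, expressed as auto-fluorescence equivalency to triamterene.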

Experiment [19] in a line: qHTS assay to test for compound auto fluorescence at 535 nm (green) in HepG2 cell free culture (AID 720686).
Experiment [20] is described as follows: qHTS assay to test for compound auto fluorescence at 460 nm (blue) in HepG2 cells (AID 720687). The method in brief:
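Blue-channel autofluorescence (Ex/Em 405/460 nm, triamterene-equivalent) was measured after 1 hr compound exposure at 37 C, 5% CO2. Cells were HepG2, plated overnight at 37 C in MEM plus 10% FBS.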

Experiment [21] can be described thus: qHTS assay to identify small molecule antagonists of the glucocorticoid receptor (GR) signaling pathway - cell viability counter screen (AID 720693). Further: nearly all actives have a fitted effect of over 55% in size.
The nature of experiment [22]: qHTS assay for identifying genotoxic compounds that show differential cytotoxicity against isogenic chicken DT40 cell lines with known DNA damage response pathways - wild type cell line (AID 743012). Further: potency means the concentration at half of the fitted maximal effect; nearly all actives have a fitted effect of over 60% in size. The method in brief:
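Parental DNA repair-proficient DT40 cells, 300 per well, were pre-incubated ~0.5 h at 37 C/5% CO2, pin-dosed with compounds in DMSO, then incubated 40 h. Viability was read as CellTiter-Glo luminescence after 30 min at room temperature.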

Experiment [23] in a line: qHTS assay for identifying genotoxic compounds that show differential cytotoxicity against isogenic chicken DT40 cell lines with known DNA damage response pathways - Rev3 mutant cell line (AID 743014). Further: potency means the concentration at half of the fitted maximal effect; nearly all actives have a fitted effect of over 55% in size.
Experiment [24] is described as follows: qHTS assay for identifying genotoxic compounds that show differential cytotoxicity against isogenic chicken DT40 cell lines with known DNA damage response pathways - Rad54/Ku70 mutant cell line (AID 743015). Further: potency means the concentration at half of the fitted maximal effect; nearly all actives have a fitted effect of over 60% in size.
Experiment [25] can be described thus: qHTS assay to identify small molecule antagonists of the androgen receptor (AR) signaling pathway - cell viability counter screen (AID 743033; further: nearly all actives have a fitted effect of over 45% in size).
The nature of experiment [26]: qHTS assay to identify small molecule antagonists of the thyroid receptor (TR) signaling pathway - cell viability counter screen (AID 743064). Further: nearly all actives have a fitted effect of over 50% in size. The gist of the method:
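In rat pituitary GH3.TRE-Luc reporter cells co-exposed to compound and 1 nM T3 for 23.5 h, cytotoxicity was assessed with CellTiter-Fluor in the same wells, read by fluorescence.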

The subject of experiment [27] is thyroid hormone receptor (rat, GH3 cells). Description: qHTS assay to identify small molecule agonists of the thyroid receptor (TR) signaling pathway (AID 743066; calls by dose curve).
Experiment [28] concerns the target Estrogen receptor (Homo sapiens) (UniProt P03372). Briefly: qHTS assay to identify small molecule antagonists of the estrogen receptor alpha (ER-alpha) signaling pathway (AID 743069; active means well fitted curve in the direction sought with a large enough effect in the signal ratio in the repeat runs, not every such curve was filed as active; the % refers to the signal ratio). The method in brief:
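ER-alpha-UAS-bla GripTite HEK293 line; 2% charcoal-stripped FBS overnight; plated, 4 hr 37C/5% CO2; cpd in DMSO + 17beta-estradiol, 18 hr 37C; LiveBLAzer B/G FRET substrate 2 hr RT; fluorescence intensity.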

The nature of experiment [29]: qHTS assay to identify small molecule antagonists of the estrogen receptor alpha (ER-alpha) signaling pathway - cell viability counter screen (AID 743074; calls by dose curve;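 further: HEK293 cells carrying ER-alpha-UAS-bla reporter stimulated with 17beta-estradiol; nearly all actives have a fitted effect of over 45% in size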).
Experiment [30] concerns the target Estrogen receptor (Homo sapiens) (UniProt P03372). Description: qHTS assay to identify small molecule agonists of the estrogen receptor alpha (ER-alpha) signaling pathway (AID 743075; calls by dose curve;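 further: HEK293 GripTite cells with ER-alpha and UAS-driven beta-lactamase reporter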).
Experiment [31] has the same target. Description: qHTS assay to identify small molecule agonists of the estrogen receptor alpha (ER-alpha) signaling pathway using the BG1 cell line (AID 743079). Further: potency means the concentration at half of the fitted maximal effect; nearly all actives have a fitted effect of over 20% in size.
The nature of experiment [32]: qHTS assay to identify small molecule antagonists of the estrogen receptor alpha (ER-alpha) signaling pathway using the BG1 cell line (AID 743080; calls by dose curve;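 further: BG1 cells stimulated with 17beta-estradiol alongside compound; series mostly up to about 70 µM; nearly all actives have a fitted effect of over 25% in size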). The method in brief: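 BG1-Luc-4E2 cells (endogenous full-length ER-alpha, 4xERE luciferase) hormone-starved 5 days in charcoal-stripped FBS, plated 4,000/well for 24 h, then compound plus 17beta-estradiol for 21.5 h at 37 C; ONE-Glo luminescence read.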

Experiment [33] in a line: qHTS assay to identify small molecule antagonists of the estrogen receptor alpha (ER-alpha) signaling pathway using the BG1 cell line - cell viability counter screen (AID 743081).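 Further: compound given together with 17beta-estradiol as the ER stimulus; series mostly up to about 70 µM; nearly all actives have a fitted effect of over 45% in size.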
The target in experiment [34] is Aromatase (Homo sapiens) (UniProt P11511). Description: qHTS assay to identify aromatase inhibitors (AID 743083). Further: series mostly up to about 70 µM; nearly all actives have a fitted effect of over 55% in size.
Experiment [35] in a line: qHTS assay to identify aromatase inhibitors - cell viability counter screen (AID 743084).
The target in experiment [36] is Aryl hydrocarbon receptor (Homo sapiens) (UniProt P35869). Description: qHTS assay to identify small molecule that activate the aryl hydrocarbon receptor (AhR) signaling pathway (AID 743085).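 Further: HG2L7.5c1 human HepG2 liver cells with stably integrated DRE-driven firefly reporter; series mostly up to about 70 µM; nearly all actives have a fitted effect of over 15% in size.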 The gist of the method: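 AhR agonist activity is inferred from enhanced light output of a DRE-controlled firefly luciferase reporter in HepG2 cells, measured with ONE-Glo following 24 h treatment at 37C.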

Experiment [37] is described as follows: qHTS assay to identify small molecule that activate the aryl hydrocarbon receptor (AhR) signaling pathway - cell viability counter screen (AID 743086). Further: series mostly up to about 70 µM; nearly all actives have a fitted effect of over 45% in size. The gist of the method: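 Cytotoxicity counter screen: CellTiter-Fluor signal (30 min, 37 C) in 4000 HepG2 cells/well carrying the DRE-luciferase reporter, following 24 h compound exposure at 37 C.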
Experiment [38] addresses Peroxisome proliferator-activated receptor gamma (Homo sapiens) (UniProt P37231). Description: qHTS assay to identify small molecule agonists of the peroxisome proliferator-activated receptor gamma (PPARg) signaling pathway (AID 743094; active means well fitted activation curve with a large enough effect in the signal ratio in the repeat runs, not every such curve was filed as active; the % refers to the signal ratio). The gist of the method: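 GeneBLAzer PPARg UAS-bla HEK293H cells carrying a stably integrated beta-lactamase reporter were pre-incubated 5 h at 37C, then exposed to compounds in DMSO for 17 h at 37C; LiveBLAzer B/G FRET substrate was added for 1 h at room temperature and fluorescence read.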

Values without a mark were called inactive. Inconclusive results are not listed. Active and inactive are the calls of the source. Unless noted, the call rests on the fitted dose curve; in most records, active means well fitted curve in the direction sought with a large enough effect in the repeat runs; inconclusive means weak or mixed curves; inactive means no such curve, though single readings can be large; an effect the other way counts as inactive or inconclusive.

Acetylcholinesterase (Homo sapiens), sequence (P22303 whole entry, looked up): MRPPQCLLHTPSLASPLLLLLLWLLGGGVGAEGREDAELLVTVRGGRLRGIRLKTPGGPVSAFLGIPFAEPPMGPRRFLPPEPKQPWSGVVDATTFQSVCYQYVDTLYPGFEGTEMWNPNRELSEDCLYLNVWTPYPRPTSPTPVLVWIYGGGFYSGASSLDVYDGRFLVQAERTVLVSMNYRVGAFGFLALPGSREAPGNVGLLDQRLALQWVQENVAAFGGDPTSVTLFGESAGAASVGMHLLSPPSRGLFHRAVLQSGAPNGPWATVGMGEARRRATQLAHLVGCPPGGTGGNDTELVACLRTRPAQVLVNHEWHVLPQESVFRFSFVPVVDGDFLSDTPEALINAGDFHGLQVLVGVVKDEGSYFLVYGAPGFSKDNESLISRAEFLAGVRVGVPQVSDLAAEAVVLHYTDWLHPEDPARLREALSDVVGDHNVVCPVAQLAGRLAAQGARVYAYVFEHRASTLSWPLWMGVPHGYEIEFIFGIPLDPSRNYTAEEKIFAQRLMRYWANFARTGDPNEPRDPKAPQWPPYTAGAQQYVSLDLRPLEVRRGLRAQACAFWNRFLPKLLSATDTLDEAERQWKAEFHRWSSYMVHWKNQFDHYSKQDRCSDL
Estrogen receptor (Homo sapiens), sequence (P03372 whole entry, looked up): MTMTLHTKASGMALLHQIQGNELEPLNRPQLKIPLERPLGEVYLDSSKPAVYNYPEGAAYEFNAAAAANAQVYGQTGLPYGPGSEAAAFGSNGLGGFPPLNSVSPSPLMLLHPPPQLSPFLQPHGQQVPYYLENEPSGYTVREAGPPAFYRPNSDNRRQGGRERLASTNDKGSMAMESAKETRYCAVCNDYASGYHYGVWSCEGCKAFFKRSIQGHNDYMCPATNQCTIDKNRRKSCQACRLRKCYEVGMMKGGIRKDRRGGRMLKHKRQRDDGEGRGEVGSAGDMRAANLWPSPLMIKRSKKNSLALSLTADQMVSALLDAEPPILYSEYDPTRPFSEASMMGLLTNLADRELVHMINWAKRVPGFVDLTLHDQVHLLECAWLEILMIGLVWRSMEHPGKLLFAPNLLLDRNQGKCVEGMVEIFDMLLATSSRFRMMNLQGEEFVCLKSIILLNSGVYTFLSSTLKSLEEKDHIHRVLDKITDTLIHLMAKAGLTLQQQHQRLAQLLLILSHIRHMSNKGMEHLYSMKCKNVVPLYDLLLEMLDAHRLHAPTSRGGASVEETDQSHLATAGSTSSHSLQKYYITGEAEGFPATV
Aryl hydrocarbon receptor (Homo sapiens), sequence (P35869 whole entry, looked up): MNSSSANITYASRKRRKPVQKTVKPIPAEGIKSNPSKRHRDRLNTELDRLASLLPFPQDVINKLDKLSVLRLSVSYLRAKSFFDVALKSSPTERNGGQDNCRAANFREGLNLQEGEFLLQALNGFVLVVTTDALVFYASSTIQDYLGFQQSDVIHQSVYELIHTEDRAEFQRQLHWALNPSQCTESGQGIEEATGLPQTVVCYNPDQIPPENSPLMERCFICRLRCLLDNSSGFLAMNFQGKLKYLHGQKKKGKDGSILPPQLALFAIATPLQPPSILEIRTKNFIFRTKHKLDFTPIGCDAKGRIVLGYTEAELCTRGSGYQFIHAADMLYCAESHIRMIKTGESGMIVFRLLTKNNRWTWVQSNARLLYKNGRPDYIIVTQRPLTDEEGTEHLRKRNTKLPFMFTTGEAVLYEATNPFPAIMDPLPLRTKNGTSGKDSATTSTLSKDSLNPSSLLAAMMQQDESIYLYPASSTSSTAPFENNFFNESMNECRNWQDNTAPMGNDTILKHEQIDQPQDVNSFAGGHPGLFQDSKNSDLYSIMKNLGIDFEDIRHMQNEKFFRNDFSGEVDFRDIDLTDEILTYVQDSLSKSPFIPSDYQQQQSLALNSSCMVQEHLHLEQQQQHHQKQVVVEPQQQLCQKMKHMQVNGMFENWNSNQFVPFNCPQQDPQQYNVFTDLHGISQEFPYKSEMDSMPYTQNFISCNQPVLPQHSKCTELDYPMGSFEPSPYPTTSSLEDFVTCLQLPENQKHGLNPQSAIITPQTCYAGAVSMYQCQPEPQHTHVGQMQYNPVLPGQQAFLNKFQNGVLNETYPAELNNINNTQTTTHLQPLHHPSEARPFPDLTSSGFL
Peroxisome proliferator-activated receptor gamma (Homo sapiens), sequence (P37231 whole entry, looked up): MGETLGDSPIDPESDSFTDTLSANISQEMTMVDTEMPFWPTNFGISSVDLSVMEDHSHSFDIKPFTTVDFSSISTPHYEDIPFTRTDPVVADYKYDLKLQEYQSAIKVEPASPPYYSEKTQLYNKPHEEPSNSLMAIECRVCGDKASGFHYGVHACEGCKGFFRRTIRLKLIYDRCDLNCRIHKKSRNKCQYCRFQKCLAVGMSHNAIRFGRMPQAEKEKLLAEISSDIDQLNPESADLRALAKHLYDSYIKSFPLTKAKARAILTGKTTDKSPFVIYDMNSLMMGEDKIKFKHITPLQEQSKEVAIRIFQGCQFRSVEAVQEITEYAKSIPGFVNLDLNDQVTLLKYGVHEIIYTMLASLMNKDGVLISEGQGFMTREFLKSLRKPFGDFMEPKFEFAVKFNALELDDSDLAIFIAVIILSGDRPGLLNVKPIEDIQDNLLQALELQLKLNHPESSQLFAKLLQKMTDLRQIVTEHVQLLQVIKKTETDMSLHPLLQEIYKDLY
Aromatase (Homo sapiens), sequence (P11511 whole entry, looked up): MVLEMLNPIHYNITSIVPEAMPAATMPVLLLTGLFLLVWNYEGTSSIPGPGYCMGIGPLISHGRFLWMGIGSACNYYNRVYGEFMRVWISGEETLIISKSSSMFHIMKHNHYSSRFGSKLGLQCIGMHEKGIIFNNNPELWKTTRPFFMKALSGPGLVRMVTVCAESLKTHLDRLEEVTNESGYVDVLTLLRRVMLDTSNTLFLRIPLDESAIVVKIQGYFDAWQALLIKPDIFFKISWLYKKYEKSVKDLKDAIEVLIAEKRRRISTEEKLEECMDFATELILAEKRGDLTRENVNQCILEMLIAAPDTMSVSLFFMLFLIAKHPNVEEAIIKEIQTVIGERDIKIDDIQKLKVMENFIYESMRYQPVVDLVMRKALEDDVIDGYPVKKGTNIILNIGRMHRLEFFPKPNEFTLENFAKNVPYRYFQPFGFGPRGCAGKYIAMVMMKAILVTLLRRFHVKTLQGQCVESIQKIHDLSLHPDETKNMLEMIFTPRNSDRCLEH

For the compound `O=C1c2ccccc2C(=O)C1c1ccc2cc(S(=O)(=O)O)cc(S(=O)(=O)O)c2n1`, the Potency entry in experiment [1], in experiment [2] and in experiment [3] was “inactive” each time.
`CCOC(=O)/C=C\C(=O)OCC`: the Potency entry in experiment [1], in experiment [2] and in experiment [3] was “inactive” throughout.
For the compound `CCCCC1CCC(=O)O1` (centres undefined), the Potency result in experiment [1], in experiment [2] and in experiment [3] was “inactive” throughout.
Take `CC(C)=CCN1CC[C@]2(C)c3cc(O)ccc3C[C@H]1[C@H]2C`: the Potency entry in experiment [4], in experiment [5], in experiment [6], in experiment [7], in experiment [8] and in [9] was “inactive” each time. Also, the Potency result in experiment [11], in [13], in experiment [14], in [15], in [18] and in experiment [19] was “inactive” in each case. Besides, the Potency result in experiment [20], in experiment [21], in experiment [25], in experiment [26], in experiment [27] and in experiment [28] was “inactive” each time. In addition, the Potency entry in experiment [29], in [30], in [32], in experiment [33], in experiment [34] and in [35] was “inactive” each time. Moreover, the Potency entry in experiment [36], in experiment [37] and in [38] was “inactive” each time. In addition, the call in [10], in [12], in experiment [16] and in [17] was inactive. For the same compound, the Potency in experiment [22] is 24.3 µM (active); in experiment [23], 27.3 µM (active); in experiment [24], 27.3 µM (active); in experiment [31], 30.6 µM (active).
